Source: PubChem BioAssay (EPA / NIEHS)
Several values for one entry are separate records, joined by “and”; a condition that tells them apart may be missing. Equal entries are not always repeated. Inconclusive results are not listed. A structure can be active in one record and inactive in another. Activity calls are given as the source filed them. Rule for the calls: active = hit-call score of the fitted dose curve at least 0.9, where 1 is the maximum; inconclusive = response in the unintended direction; inactive = score below 0.9.

Tests used:
[1] = target: chicken Estrogen Receptor (ESR1), ESR1 (gene 396099) (UniProt P06212); assay: ATG_chERa_XSP1: Attagene TRANS-FACTORIAL Multi-Species (XSP1) HepG2 Assay for chicken Estrogen Receptor (ESR1) (AID 2283779)
chicken Estrogen Receptor (ESR1), ESR1 (gene 396099), sequence (P06212 whole entry, looked up, the tested form may be a part): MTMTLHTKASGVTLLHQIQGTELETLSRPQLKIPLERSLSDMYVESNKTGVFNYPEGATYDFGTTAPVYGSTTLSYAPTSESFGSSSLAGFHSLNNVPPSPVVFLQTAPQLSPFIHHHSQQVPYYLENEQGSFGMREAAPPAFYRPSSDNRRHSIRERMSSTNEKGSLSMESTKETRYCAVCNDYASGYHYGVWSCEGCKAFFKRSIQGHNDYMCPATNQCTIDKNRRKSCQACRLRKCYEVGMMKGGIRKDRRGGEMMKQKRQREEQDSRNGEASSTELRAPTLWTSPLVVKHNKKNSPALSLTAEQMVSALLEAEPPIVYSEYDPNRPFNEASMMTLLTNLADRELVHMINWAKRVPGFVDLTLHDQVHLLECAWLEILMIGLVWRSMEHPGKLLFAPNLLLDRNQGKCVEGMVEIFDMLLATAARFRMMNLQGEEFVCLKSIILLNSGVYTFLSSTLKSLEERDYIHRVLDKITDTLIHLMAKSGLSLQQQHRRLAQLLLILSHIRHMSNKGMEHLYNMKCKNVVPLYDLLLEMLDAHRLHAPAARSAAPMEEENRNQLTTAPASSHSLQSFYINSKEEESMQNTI
Method in brief: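 HepG2 cells transiently transfected with multiplexed GAL4-UAS reporter units expressing chimeric NR-Gal4 proteins; 3 nM 6-alpha-fluorotestosterone present. Reporter mRNA measured 24 h after dosing by RT-PCR, FAM labelling, HpaI digest and capillary electrophoresis; gain of signal versus DMSO.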

[2] = test system: turtle Estrogen Receptor (ESR1), gene 101933533; assay: ATG_trERa_XSP1: Attagene TRANS-FACTORIAL Multi-Species (XSP1) HepG2 Assay for turtle Estrogen Receptor (ESR1) (AID 2283781)
Method in brief: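 HepG2 cells transiently transfected with GAL4-UAS reporter units and chimeric NR-Gal4 constructs, dosed for 24 h with 3 nM 6-alpha-fluorotestosterone present. Reporter mRNA was quantified by RT-PCR, fluorescent labelling and capillary electrophoresis, with gain of signal fitted relative to DMSO.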

[3] = test system: turtle Androgen Receptor (AR), gene 101947425; assay: ATG_trAR_XSP1: Attagene TRANS-FACTORIAL Multi-Species (XSP1) HepG2 Assay for turtle Androgen Receptor (AR) (AID 2283786)
Method in brief: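 HepG2 cells transiently transfected with a turtle AR–GAL4 chimera and GAL4-UAS reporter, co-treated with 3 nM 6-alpha-fluorotestosterone for partial stimulation. Reporter mRNA is quantified at 24 h by RT-PCR and capillary electrophoresis, gain-of-signal versus DMSO.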

[4] = target: Estrogen receptor beta (Homo sapiens) (UniProt Q92731); assay: ATG_hERb_XSP1: Attagene TRANS-FACTORIAL Multi-Species (XSP1) HepG2 Assay for human Estrogen Receptor (ESR2) (AID 2283788)
Estrogen receptor beta (Homo sapiens), sequence (Q92731 whole entry, looked up, the tested form may be a part): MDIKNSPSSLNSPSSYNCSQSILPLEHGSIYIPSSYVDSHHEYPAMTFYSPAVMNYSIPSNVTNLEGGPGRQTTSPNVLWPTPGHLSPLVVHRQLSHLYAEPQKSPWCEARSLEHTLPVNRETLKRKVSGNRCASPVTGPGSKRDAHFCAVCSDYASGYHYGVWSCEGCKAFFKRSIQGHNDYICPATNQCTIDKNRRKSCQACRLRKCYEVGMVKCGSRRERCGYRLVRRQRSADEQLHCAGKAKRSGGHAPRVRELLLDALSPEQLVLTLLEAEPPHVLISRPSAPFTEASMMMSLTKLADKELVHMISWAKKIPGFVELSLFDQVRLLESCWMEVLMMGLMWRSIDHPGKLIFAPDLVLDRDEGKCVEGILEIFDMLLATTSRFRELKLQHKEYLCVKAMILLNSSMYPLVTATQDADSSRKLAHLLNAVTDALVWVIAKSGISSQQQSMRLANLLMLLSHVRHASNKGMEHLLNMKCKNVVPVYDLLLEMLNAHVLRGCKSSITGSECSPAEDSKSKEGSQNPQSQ
Method in brief: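 Read-out: reporter mRNA induction by RT-PCR, HpaI digestion and capillary electrophoresis fluorescence, fitted in positive direction relative to DMSO baseline. Human liver HepG2 cells expressing ERβ-Gal4 fusion, dosed 24 h, medium containing 3 nM 6-alpha-fluorotestosterone.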

[5] = ATG_M_06_XSP1: Attagene TRANS-FACTORIAL Multi-Species (XSP1) HepG2 Assay for M06 Transcription Factor (Internal Marker) (AID 2283790)
Method in brief: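 Transfected HepG2 multi-reporter system treated 24 h in the presence of 3 nM 6-alpha-fluorotestosterone. The M06 internal marker transcript was quantified by RT-PCR with capillary electrophoresis as a background control, and gain of signal was scored versus DMSO.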

[6] = ATG_M_61_XSP1: Attagene TRANS-FACTORIAL Multi-Species (XSP1) HepG2 Assay for M61 Transcription Factor (Internal Marker) (AID 2283797)
Method in brief: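 HepG2 cells transiently transfected with multiplexed GAL4-driven reporter units, dosed 24 h with 3 nM 6-alpha-fluorotestosterone present. Reporter mRNA quantified by RT-PCR, 6-FAM labelling, HpaI digestion and capillary electrophoresis; internal-marker background control, gain of signal versus DMSO.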

[7] = test system: zebrafish Peroxisome Proliferator-activated Receptor gamma (PPARg), gene 557037; assay: ATG_zfPPARg_XSP1: Attagene TRANS-FACTORIAL Multi-Species (XSP1) HepG2 Assay for zebrafish Peroxisome Proliferator-activated Receptor gamma (PPARg) (AID 2283801)
Method in brief: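 HepG2 cells transiently transfected with GAL4-UAS reporter units including a zebrafish PPARg–GAL4 chimera, dosed 24 h with 3 nM 6-alpha-fluorotestosterone present. Reporter mRNA quantified by RT-PCR, FAM labelling, HpaI digestion and capillary electrophoresis; induction versus DMSO.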

[8] = target: Nuclear receptor subfamily 1 group I member 2 (Mus musculus) (UniProt O54915); assay: ATG_mPXR_XSP1: Attagene TRANS-FACTORIAL Multi-Species (XSP1) HepG2 Assay for mouse Pregnane X Receptor (PXR) (AID 2283803)
Nuclear receptor subfamily 1 group I member 2 (Mus musculus), sequence (O54915 whole entry, looked up, the tested form may be a part): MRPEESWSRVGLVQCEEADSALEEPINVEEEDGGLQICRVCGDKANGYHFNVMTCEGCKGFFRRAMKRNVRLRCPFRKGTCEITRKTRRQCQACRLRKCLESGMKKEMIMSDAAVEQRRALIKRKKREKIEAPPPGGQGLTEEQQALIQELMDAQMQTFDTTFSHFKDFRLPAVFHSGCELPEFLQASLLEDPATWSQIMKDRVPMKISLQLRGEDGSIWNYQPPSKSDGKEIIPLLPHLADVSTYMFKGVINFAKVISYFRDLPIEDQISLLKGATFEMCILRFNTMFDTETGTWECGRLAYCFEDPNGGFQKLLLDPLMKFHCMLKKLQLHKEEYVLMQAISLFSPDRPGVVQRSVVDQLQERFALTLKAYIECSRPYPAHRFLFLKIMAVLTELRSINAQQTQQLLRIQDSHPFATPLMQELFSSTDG
Method in brief: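 Transiently transfected HepG2 cells expressing a receptor-Gal4 chimera drive a GAL4-UAS reporter; 3 nM 6-alpha-fluorotestosterone included. Reporter mRNA read 24 h post-dose by RT-PCR and capillary electrophoresis; gain of signal relative to DMSO.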

[9] = target: human Thyroid hormone Receptor alpha (TRa), THRA (gene 7067) (UniProt P10827); assay: ATG_hTRa_XSP1: Attagene TRANS-FACTORIAL Multi-Species (XSP1) HepG2 Assay for human Thyroid hormone Receptor alpha (TRa) (AID 2283805)
human Thyroid hormone Receptor alpha (TRa), THRA (gene 7067), sequence (P10827 whole entry, looked up, the tested form may be a part): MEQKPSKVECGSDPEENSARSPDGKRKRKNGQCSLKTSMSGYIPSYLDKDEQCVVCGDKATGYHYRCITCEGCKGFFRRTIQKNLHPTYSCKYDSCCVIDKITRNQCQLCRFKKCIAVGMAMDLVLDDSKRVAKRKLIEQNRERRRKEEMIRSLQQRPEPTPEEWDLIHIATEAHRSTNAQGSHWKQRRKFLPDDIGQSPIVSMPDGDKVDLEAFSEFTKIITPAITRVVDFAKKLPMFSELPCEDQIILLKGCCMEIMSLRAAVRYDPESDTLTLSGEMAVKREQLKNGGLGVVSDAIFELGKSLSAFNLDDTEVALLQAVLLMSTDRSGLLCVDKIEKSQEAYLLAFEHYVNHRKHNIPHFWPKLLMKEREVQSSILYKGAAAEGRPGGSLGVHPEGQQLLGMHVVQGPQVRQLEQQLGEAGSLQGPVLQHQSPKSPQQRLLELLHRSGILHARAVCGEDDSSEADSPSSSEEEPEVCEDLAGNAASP
Method in brief: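 HepG2 cells transiently transfected with GAL4-UAS reporter units expressing chimeric NR-Gal4 proteins, dosed 24 hours with 3 nM 6-alpha-fluorotestosterone present. Reporter mRNA measured by RT-PCR and capillary electrophoresis; gain of signal fitted versus DMSO.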

[10] = target: zebrafish Thyroid Hormone Receptor alpha (TRa), thraa (gene 30670) (UniProt Q98867); assay: ATG_zfTRa_XSP1: Attagene TRANS-FACTORIAL Multi-Species (XSP1) HepG2 Assay for zebrafish Thyroid Hormone Receptor alpha (TRa) (AID 2283807)
zebrafish Thyroid Hormone Receptor alpha (TRa), thraa (gene 30670), sequence (Q98867 whole entry, looked up, the tested form may be a part): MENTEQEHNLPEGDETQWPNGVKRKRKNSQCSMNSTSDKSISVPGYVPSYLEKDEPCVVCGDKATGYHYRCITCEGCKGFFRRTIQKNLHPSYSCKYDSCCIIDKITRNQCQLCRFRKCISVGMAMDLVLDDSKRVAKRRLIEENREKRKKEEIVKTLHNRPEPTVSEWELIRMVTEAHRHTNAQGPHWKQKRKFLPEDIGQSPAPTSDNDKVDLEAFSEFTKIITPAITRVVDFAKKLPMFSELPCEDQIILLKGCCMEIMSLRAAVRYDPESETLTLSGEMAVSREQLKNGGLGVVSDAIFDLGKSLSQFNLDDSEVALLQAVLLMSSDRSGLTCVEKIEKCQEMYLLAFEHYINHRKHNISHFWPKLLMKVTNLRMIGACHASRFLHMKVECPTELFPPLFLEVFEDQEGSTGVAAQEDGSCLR
Method in brief: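 HepG2 cells transiently transfected with GAL4-UAS reporter units including a zebrafish TRa–Gal4 chimera, dosed 24 h with 3 nM 6-alpha-fluorotestosterone present. Reporter mRNA quantified by RT-PCR and capillary electrophoresis; gain versus DMSO.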

[11] = target: human Thyroid hormone Receptor beta (TRb), THRB (gene 7068) (UniProt P10828); assay: ATG_hTRb_XSP1: Attagene TRANS-FACTORIAL Multi-Species (XSP1) HepG2 Assay for human Thyroid hormone Receptor beta (TRb) (AID 2283808)
human Thyroid hormone Receptor beta (TRb), THRB (gene 7068), sequence (P10828 whole entry, looked up, the tested form may be a part): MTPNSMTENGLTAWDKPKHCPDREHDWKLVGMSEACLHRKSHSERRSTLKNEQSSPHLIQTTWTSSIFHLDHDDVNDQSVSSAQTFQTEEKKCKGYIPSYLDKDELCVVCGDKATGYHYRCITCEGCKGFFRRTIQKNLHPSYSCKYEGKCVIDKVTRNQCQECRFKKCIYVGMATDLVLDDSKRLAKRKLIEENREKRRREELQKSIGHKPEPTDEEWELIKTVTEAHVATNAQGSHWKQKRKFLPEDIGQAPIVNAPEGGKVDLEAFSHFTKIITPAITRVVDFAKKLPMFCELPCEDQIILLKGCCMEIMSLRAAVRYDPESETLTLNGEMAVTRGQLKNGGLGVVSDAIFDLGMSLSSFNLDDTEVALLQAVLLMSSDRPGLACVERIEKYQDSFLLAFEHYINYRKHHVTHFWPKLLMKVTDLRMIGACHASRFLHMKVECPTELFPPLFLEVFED
Method in brief: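 HepG2 cells transiently transfected with reporter units driving GAL4-UAS reporters for chimeric NR-Gal4 proteins; 24 h chemical exposure with 3 nM 6-alpha-fluorotestosterone present. Reporter mRNA quantified by RT-PCR and capillary electrophoresis, gain of signal versus DMSO.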

[12] = ATG_XTT_Cytotoxicity_XSP1: Cytotoxicity Assessment in the Attagene TRANS-FACTORIAL Multi-Species (XSP1) HepG2 Assay (AID 2283810)
Method in brief: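 XTT viability readout taken at 24 hours post-dosing in HepG2 liver cells co-treated with 3 nM 6-alpha-fluorotestosterone. Signal loss relative to DMSO controls reflects cytotoxicity.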

[13] = test system: turtle Estrogen Receptor (ERa), gene 101933533; assay: ATG_trERa_XSP2: Attagene TRANS-FACTORIAL Multi-Species (XSP2) HepG2 Assay for turtle Estrogen Receptor (ERa) (AID 2283812);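 note: human HepG2 liver cells transiently expressing turtle ERa-Gal4 chimeric receptor; actives raise reporter signal above DMSO so AC50 reflects agonist activity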
Method in brief: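 HepG2 cells transiently transfected with GAL4-UAS reporter units expressing turtle ERa-Gal4 chimera. Reporter mRNA measured after 24 h dosing by RT-PCR, fluorescent labelling and capillary electrophoresis; gain of signal fitted versus DMSO.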

[14] = target: GAL4 Transcription Factor (Internal Marker), GAL4 (gene 855828) (UniProt P04386); assay: ATG_GAL4_XSP2: Attagene TRANS-FACTORIAL Multi-Species (XSP2) HepG2 Assay for GAL4 Transcription Factor (Internal Marker) (AID 2283814);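 note: GAL4 reporter mRNA background control in MRTU transfected cells not a receptor target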
GAL4 Transcription Factor (Internal Marker), GAL4 (gene 855828), sequence (P04386 whole entry, looked up, the tested form may be a part): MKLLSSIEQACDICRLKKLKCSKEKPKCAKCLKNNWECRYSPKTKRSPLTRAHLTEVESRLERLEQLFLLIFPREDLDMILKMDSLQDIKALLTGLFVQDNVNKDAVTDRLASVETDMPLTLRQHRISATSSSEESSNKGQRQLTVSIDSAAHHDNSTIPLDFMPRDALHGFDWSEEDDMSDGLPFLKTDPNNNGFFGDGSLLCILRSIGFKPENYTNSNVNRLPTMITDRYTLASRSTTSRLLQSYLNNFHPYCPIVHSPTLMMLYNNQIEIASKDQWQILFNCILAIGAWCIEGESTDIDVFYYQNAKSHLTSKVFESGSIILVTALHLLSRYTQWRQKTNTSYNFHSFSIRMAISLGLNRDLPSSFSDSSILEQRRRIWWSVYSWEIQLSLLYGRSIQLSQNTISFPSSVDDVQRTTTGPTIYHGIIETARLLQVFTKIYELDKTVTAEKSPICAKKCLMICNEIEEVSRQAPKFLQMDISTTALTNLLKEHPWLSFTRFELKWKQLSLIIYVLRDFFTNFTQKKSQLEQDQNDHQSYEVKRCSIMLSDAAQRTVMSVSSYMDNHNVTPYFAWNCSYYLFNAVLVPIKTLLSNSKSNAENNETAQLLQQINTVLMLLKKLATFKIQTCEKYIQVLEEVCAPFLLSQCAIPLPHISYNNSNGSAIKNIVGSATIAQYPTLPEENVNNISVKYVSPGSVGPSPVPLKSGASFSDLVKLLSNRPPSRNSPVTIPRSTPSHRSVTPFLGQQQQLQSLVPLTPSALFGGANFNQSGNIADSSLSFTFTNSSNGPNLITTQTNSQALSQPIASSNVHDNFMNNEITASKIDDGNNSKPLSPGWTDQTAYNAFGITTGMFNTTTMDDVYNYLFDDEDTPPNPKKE
Method in brief: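 HepG2 cells transiently transfected with GAL4-UAS reporter units, stimulated with 3 nM 6-alpha-fluorotestosterone plus 1.5 nM norgestrel, dosed 24 h. Reporter mRNA by RT-PCR/capillary electrophoresis; gain-of-signal fit versus DMSO, background control.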

[15] = ACEA_ER_AUC_viability: ACEA Biosciences xCELLigence Real-Time Cell Analysis on Estrogen Receptor Agonism for Viability (AID 2283782);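 note: continuous compound exposure with impedance area under curve over 80 h; hit means loss of impedance signal meaning reduced cell growth or viability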
Method in brief: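 T-47D human breast cells in phenol red-free RPMI1640 with 10% charcoal-stripped FBS were dosed with an 8-point 1:4 dilution series from 100 uM top final concentration, in duplicate. Impedance-based growth was followed for 80 h; AUC analysed versus DMSO.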

AR (gene 367) [16] = target: AR (gene 367) (UniProt P10275); assay: ACEA_AR_agonist_80hr: ACEA Biosciences xCELLigence Real-Time Cell Analysis on Androgen Receptor Agonism for Proliferation (AID 2283783);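 note: hits increase impedance growth signal above DMSO baseline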
AR (gene 367), sequence (P10275 whole entry, looked up): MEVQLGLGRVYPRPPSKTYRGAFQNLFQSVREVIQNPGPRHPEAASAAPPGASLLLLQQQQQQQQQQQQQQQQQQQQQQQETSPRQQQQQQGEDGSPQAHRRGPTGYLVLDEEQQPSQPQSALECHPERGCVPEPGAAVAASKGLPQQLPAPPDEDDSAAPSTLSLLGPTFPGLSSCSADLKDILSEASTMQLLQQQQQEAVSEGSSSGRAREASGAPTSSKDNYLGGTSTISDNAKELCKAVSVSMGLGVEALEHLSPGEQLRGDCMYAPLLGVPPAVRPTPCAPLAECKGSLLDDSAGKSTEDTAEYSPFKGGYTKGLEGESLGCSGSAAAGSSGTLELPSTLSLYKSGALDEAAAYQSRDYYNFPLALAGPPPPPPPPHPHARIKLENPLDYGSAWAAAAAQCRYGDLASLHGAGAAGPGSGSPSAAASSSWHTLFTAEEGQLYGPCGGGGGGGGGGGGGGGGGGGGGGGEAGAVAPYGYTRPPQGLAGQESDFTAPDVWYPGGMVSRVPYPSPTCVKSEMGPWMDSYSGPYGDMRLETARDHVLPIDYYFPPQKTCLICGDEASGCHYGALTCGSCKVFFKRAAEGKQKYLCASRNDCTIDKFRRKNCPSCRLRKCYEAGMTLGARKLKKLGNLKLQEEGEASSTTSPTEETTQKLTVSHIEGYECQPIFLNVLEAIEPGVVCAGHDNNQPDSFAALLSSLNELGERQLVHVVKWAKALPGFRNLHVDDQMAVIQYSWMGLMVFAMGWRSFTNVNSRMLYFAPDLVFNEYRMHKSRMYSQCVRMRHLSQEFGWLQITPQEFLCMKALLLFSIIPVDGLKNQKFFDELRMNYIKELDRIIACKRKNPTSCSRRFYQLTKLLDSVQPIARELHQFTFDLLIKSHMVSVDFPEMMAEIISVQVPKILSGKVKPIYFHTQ
Method in brief: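 22Rv1 human prostate cancer cells were seeded after preconditioning in assay medium and monitored overnight, then dosed in an eight-point 1:4 dilution series from 100 uM (≤0.5% DMSO). Impedance-based growth was read at 80 h, gain-of-signal versus DMSO.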

AR (gene 367) [17] = target: AR (gene 367) (UniProt P10275); assay: ACEA_AR_antagonist_80hr: ACEA Biosciences xCELLigence Real-Time Cell Analysis on Androgen Receptor Antagonism for Proliferation (AID 2283787);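 note: hits lower the impedance growth signal relative to DMSO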
Method in brief: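 Impedance readout (RT-CES), 80 h post-dose; loss-of-signal vs DMSO baseline. 22Rv1 cells in assay medium. Compounds: 8-pt 1:4 series, max 100 uM final, up to 0.5% DMSO; n = 2.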

[18] = ATG_M_06_XSP2: Attagene TRANS-FACTORIAL Multi-Species (XSP2) HepG2 Assay for M06 Transcription Factor (Internal Marker) (AID 2283811);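 note: hits are increases in signal above the DMSO baseline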
Method in brief: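 HepG2 cells transiently transfected with GAL4-UAS multi-reporter constructs, dosed 24 h with 3 nM 6-alpha-fluorotestosterone plus 1.5 nM norgestrel present to stimulate androgen receptor. Reporter mRNA quantified by RT-PCR, 6-FAM labelling, HpaI digestion and capillary electrophoresis; gain-of-signal fitted versus DMSO baseline.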

[19] = target: Estrogen receptor beta (Homo sapiens) (UniProt Q92731); assay: ATG_hERb_XSP2: Attagene TRANS-FACTORIAL Multi-Species (XSP2) HepG2 Assay for human Estrogen Receptor (ERb) (AID 2283813);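 note: actives raise reporter mRNA above DMSO so AC50 reflects agonist induction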
Method in brief: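 HepG2 cells transiently transfected with GAL4-UAS reporter units and chimeric human ERb-Gal4, 24 h exposure. Reporter mRNA quantified by RT-PCR with FAM labelling, HpaI digestion and capillary electrophoresis; gain of signal versus DMSO.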

With CCCCC(CC)COC(=O)c1ccc(O)cc1 (stereo unspecified) the AC50 [1] was 2.3 µM (active), the AC50 [2] was 3.59 µM (active) and the outcome [3] was “inactive”. For the same molecule, the outcome [4] was “inactive”, the outcome [5] was “inactive” and the outcome [6] was “inactive”. The outcome [7] was “inactive”, the outcome [8] was “inactive” and the outcome [9] was “inactive”. For the same molecule, the outcome [10] was “inactive”, the outcome [11] was “inactive” and the AC50 [12] was 63.8 µM (active). For the same molecule, the AC50 [13] was 25.3 µM (active) and the outcome [14] was “inactive”.

With CC1CCC(C(C)C)C(O)C1 (stereo unspecified) the outcome [15] was “inactive”, the outcome (AR (gene 367) [16]) was “inactive” and the outcome (AR (gene 367) [17]) was “inactive”.

With BrCc1cccc(Oc2ccccc2)c1 the outcome [15] was “inactive”, the outcome (AR (gene 367) [17]) was “inactive” and the outcome [18] was “inactive”. For the same molecule, the AC50 [13] was 15.9 µM (active) and 18.2 µM (active) and the AC50 [19] was 21.3 µM (active) and 7.91 µM (active).

For CCCCC1CCC(O)CC1 (stereo unspecified), the outcome (AR (gene 367) [17]) was “inactive”.

With CCCCCC(=O)CC the outcome [15] was “inactive”.

With Cc1cc(=O)oc2cc(N(C)C)ccc12 the outcome [15] was “inactive”, the outcome [18] was “inactive” and the AC50 [13] was 49.9 µM (active). The outcome [13] was “inactive”, the outcome [19] was “inactive” and the outcome [14] was “inactive”.

In the case of C=CC(C)(O)CCC=C(C)C (stereo unspecified), the outcome [15] is reported as “inactive”.

For COc1ccccc1N=Nc1c(S(=O)(=O)O)cc2cc(S(=O)(=O)O)cc(NC(C)=O)c2c1O, the outcome [15] was “inactive”.

For CCCCCCCCC=CCCCCCCCC1=NCCN1CCO, the AC50 [15] was 10.9 µM (active), the outcome (AR (gene 367) [16]) was “inactive” and the outcome (AR (gene 367) [17]) was “inactive”.

With C=C1C[C@]23C[C@@]1(O)CC[C@H]2[C@@]12C=C[C@H](O)[C@@](C)(C(=O)O1)[C@H]2[C@@H]3C(=O)O the outcome [15] was “inactive”.

For CC(C)CCCCCCc1ccc(OCCOCCO)cc1, the outcome [15] was “inactive”, the outcome (AR (gene 367) [16]) was “inactive” and the outcome (AR (gene 367) [17]) was “inactive”.

In the case of CCCCCCCCCCCCCC(=O)OCC(O)CO (stereo unspecified), the AC50 [15] is reported as 81.6 µM (active) and the outcome (AR (gene 367) [17]) is reported as “inactive”.

With NCc1ccco1 the outcome [15] was “inactive”.

With CCc1ccc(O)cc1 the outcome [15] was “inactive” and the outcome (AR (gene 367) [17]) was “inactive”.

For CCc1ccc(O)c(OC)c1, the outcome [15] was “inactive”.

With CN1C(=O)c2ccccc2C1=O the outcome [15] was “inactive”.
